From ChEMBL document CHEMBL3988442, “University of Dundee, Small-Polar-MMV Screening Library” (2021)
In all, about 67,000 compounds went through this assay and about 300 (0.45%) showed an effect of 50% or more. The list comes from a sample in which strong results are over-represented; it also holds similar structures and randomly drawn compounds.

The compounds below were run against Polyketide synthase Pks13 (Mycobacterium tuberculosis (strain ATCC 25618 / H37Rv)) (UniProt I6X8D2) (assay: Mycobacterium tuberculosis Polyketide synthase 13 Thioesterase (PKS13)). Conditions: 30 µM.
Sequence of Polyketide synthase Pks13 (Mycobacterium tuberculosis (strain ATCC 25618 / H37Rv)) (I6X8D2 whole entry): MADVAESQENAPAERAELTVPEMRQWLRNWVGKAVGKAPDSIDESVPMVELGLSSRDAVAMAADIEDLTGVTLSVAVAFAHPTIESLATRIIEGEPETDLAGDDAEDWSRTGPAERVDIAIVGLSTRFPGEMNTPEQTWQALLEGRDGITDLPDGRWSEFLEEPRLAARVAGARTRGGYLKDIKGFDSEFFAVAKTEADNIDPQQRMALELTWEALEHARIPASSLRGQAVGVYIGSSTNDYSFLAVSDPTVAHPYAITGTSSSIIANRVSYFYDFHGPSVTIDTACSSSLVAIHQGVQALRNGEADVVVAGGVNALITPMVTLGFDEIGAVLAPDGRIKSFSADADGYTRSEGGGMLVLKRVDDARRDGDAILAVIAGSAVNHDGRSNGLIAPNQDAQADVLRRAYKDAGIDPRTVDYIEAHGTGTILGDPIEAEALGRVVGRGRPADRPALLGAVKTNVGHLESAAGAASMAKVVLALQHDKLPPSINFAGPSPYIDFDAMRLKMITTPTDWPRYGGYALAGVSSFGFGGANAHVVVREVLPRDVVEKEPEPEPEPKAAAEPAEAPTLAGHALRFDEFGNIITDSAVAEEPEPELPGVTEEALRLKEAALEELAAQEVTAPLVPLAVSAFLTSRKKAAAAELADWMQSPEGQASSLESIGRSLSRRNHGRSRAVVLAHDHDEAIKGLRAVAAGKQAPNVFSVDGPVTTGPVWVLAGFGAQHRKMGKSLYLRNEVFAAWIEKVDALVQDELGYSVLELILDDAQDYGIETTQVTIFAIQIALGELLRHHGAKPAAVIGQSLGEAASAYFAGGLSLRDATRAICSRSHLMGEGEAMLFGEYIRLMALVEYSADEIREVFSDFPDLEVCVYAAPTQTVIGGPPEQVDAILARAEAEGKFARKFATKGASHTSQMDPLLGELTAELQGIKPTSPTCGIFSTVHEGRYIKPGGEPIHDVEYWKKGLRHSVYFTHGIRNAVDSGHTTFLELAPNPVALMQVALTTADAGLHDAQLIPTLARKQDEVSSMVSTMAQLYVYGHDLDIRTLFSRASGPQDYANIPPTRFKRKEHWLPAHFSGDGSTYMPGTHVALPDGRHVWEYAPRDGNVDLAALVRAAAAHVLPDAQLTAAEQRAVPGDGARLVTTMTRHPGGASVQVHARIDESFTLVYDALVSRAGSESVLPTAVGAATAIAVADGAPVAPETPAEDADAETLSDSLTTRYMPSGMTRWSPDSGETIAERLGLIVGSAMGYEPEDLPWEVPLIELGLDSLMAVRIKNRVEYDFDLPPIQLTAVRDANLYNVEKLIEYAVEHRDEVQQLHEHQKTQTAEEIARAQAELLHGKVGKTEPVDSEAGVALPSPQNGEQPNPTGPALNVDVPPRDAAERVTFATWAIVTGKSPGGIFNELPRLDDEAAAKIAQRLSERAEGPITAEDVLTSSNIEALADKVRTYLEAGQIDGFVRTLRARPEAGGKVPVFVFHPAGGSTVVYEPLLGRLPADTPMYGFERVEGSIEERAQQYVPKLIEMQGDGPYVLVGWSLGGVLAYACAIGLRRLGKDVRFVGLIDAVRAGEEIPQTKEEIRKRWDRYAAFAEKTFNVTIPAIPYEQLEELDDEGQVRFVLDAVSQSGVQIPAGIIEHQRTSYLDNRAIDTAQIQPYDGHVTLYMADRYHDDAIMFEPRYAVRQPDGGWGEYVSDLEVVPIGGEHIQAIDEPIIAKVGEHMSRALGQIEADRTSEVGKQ
Format: functional
Parameters: scale not given: in the data most compounds retested in dose-response had high values

| SMILES | Percent Effect [%] |
| --- | --- |
| CC(=O)N1C[C@@H](c2ccsc2)[C@@H]2CN(Cc3ccccc3C)CC[C@@H]21 | -7.95 |
| C/C(NC(=O)c1ccco1)=C1/C(=O)C[C@@H]2[C@H]1C2(C)C | 0.624 |
| c1cnc(N2CCC3(CC2)CC(NCC2CC2)c2ccccc23)nc1 (centres undefined) | 2.19 |
| Cc1ncc(CN)c(-c2cn(C)c3ccccc23)n1 | 140 |
| COc1cc(/C=C/c2ncc(C(=O)O)s2)cc(OC)c1 | 19.6 |
| O=C(NCc1ccc2c(c1)OCCO2)N1CCC(CO)CC1 | 52.7 |
| c1ccc(CCCN2CC[C@H](c3nnc(-c4cccnc4)o3)C2)cc1 | -20 |
| CC(C)=CCN1CCN(C(=O)COc2ccccc2)[C@H]2CS(=O)(=O)C[C@H]21 | -8.58 |
| Cc1cc(C)n(-c2cncc(NCCNC(=O)C(C)C)n2)n1 | 35.4 |
| CC(CN1CCCC1=O)NC(=O)c1ccc(-c2ccco2)[nH]c1=O (centres undefined) | 73 |
| COCc1nc(C(=O)N2CCCC2c2ccc(OC)cc2)cs1 (centres undefined) | 76.5 |
| c1ccc2oc(CCCN3CCCCC3Cn3cncn3)nc2c1 (centres undefined) | 58.4 |
| O=c1[nH]c2cc3c(cc2cc1CN1CCCC1c1ccccn1)OCO3 (centres undefined) | 78.6 |
| Cc1cc(-c2cnn(CCNC(=O)c3snnc3C)c2C2CC2)on1 | 90.2 |
| CNC(=O)c1cc2c(nc1NCC(C)C)CCN(c1ncccn1)CC2 | 16.7 |
| Cc1cc(CN2C[C@@H]3COC[C@@H](C(=O)N4CCCCO4)[C@@H]3C2)oc1C | -7.51 |
| c1ccc2oc(CN3CCCCC3Cn3cncn3)nc2c1 (centres undefined) | -0.333 |
| O=C(O)[C@]12CCCN(Cc3nccs3)[C@@H]1CCN(c1cnccn1)C2 | -14.4 |
| CCS(=O)(=O)N1CCC(CSc2ccccc2)C1 (centres undefined) | 9.93 |
| O=C1CNc2ncnc(N3CCN(Cc4ccccc4)CC3)c2N1 | -2.51 |
| CN(C)C(=O)[C@]12CCCN(CC3CC3)C[C@H]1CN(c1ccccn1)C2 | -21.7 |
| COc1ccc(CCNC(=O)C(C)Nc2ccc(C)c(C)c2)cc1 (centres undefined) | 1.46 |
| Cc1nc(CNC(=O)N2CCN(c3ccc(Cl)cn3)CC2)sc1C | 50.8 |

| SMILES | Percent Effect [%] |
| --- | --- |
| CCNS(=O)(=O)c1ccc(C)c(C(=O)N(C)Cc2ccccc2C)c1 | -0.166 |
| c1ccc2c(c1)CN(c1ncnc3sc4c(c13)CCNC4)CCO2 | 63 |
| O=C([C@@H]1COC[C@H]2CN(C3CCOCC3)C[C@H]21)N1CCCCO1 | 3.42 |
| CCOc1ccc(NS(=O)(=O)c2cc(C)c(C(=O)O)s2)c(C)c1 | -32.6 |
| O=S(=O)(c1ccc(N2CCCCC2)c2nonc12)N1CCCCC1 | 29.3 |
| COCc1ccc(CNc2cncc(-n3cccn3)n2)cc1 | 52.2 |
| CC(C)=CCN1C[C@H]2CC[C@@H]1CN(S(=O)(=O)c1cccnc1)C2 | 7.63 |
| CCn1cc(-c2cc(C(F)F)n3nc(CC(=O)O)nc3n2)cn1 | 62.5 |
| O=C(O)C1c2nc[nH]c2CCN1Cc1ccc(-c2ccccc2)s1 (centres undefined) | -9.34 |
| Cc1cnc(N2C[C@@H]3CCN(CC4CC4)C(=O)[C@H]3C2)nc1 | -1.64 |
| CN(C)C(=O)C1CCN(c2cncc(-n3cccn3)n2)CC1 | 9.49 |
| CN(C)[C@H]1C[C@@H](Cc2cc(CO)on2)C1(C)C | -32.8 |
| Cc1cc(C2CCCCN2C(=O)c2ccsc2)nc2nccn12 (centres undefined) | 84.3 |
| Cn1cnc(-c2nc(C(=O)NCCN3CCOCC3)c3ccccn23)c1 | 141 |
| CC(C)C(=O)N1CCN(C(=O)c2cscn2)[C@H]2CS(=O)(=O)C[C@H]21 | -12.2 |
| O=C(NC1CC1)[C@@H]1CCO[C@@H]2CCN(C3CCOCC3)C[C@@H]21 | -12.6 |
| COc1ccc(CC(C)Nc2cccc(F)c2)cc1 (centres undefined) | 8.52 |
| CNS(=O)(=O)c1csc(C(=O)N(C)Cc2sccc2C)c1 | -17.6 |
| Cc1nnc(N2C[C@@H](OCC3CCCC3)[C@H]3OCCC[C@H]32)s1 | -34.8 |
| CCc1ccc(S(=O)(=O)NCC2CCN(c3cnccn3)CC2)s1 | 56.2 |
| COCCN1CCCC2(CCN(c3ncnc(C)c3C)C2)C1=O (centres undefined) | 6.43 |
| Cc1nc2c(Nc3ccc(C#N)cc3)nc(N)nc2n1C | 18.1 |
| CNC(=O)c1cc2c(nc1NC(C)C)CCN(C(=O)NC(C)C)CC2 | 29.7 |

| SMILES | Percent Effect [%] |
| --- | --- |
| O=C(N[C@H]1CN(Cc2cccs2)[C@@H]2CCCO[C@H]12)c1cccnc1 | -28.5 |
| Fc1ccccc1Cc1noc(CN2CC[C@@H]3CCCC[C@H]3C2)n1 | -29.1 |
| COC[C@@H]1CC[C@H]2[C@H](CCN2S(=O)(=O)Cc2ccccc2)O1 | -27.3 |
| CN(C)C(=O)CO[C@H]1CN(Cc2ccsc2)[C@@H]2COC[C@H]12 | -4.76 |
| CNC(=O)CN1CCO[C@H]2CN(CC3CCOC3)C[C@H]21 (some centres undefined) | -18.9 |
| Cc1cnn(CC2CCCN2Cc2cc(=O)n3cccc(C)c3n2)c1 (centres undefined) | -5.2 |
| COCCCNC(=O)c1cn(C(C)(C)C)c2ncccc12 | 0.73 |
| Cc1nc(O)cc(CNC(=O)CC[C@@H]2CCCN3CCCC[C@H]23)n1 | -2.37 |
| CC(C)NC(=O)N1CCCn2cnc(CN3CCCC3=O)c2C1 | -40.2 |
| Cc1nc(CCNC(=O)NC(C)c2ccc3c(c2)OCCO3)cs1 (centres undefined) | -9.04 |
| CN1CCN(C(=O)[C@H]2C[C@@H]3CN(c4ncc(F)cn4)C[C@@H]3N2C)CC1 | -4.39 |
| Cc1ccc([C@]2(O)CC[C@H]3CN(Cc4cccc(Cl)c4Cl)C[C@H]32)nc1 | -77.5 |
| O=C(c1cscn1)N1C[C@@H](Oc2cccnc2)[C@H]2OCCC[C@H]21 | 29.5 |
| Cn1ccc(C(=O)N2CCN(c3ncccn3)CC2)cc1=O | 11.1 |
| CCc1n[nH]c(C2CN(C(=O)Cn3ccccc3=O)CCO2)n1 (centres undefined) | -11.9 |
| Cc1cn2c(=O)c(-c3ccnc(N4CCC[C@@H]4CO)n3)cnc2s1 | 72.5 |
| O=C(Cc1ccsc1)N1C[C@@H]2OCCN(CC3CCCO3)[C@@H]2C1 (some centres undefined) | -0.843 |
| O=C(c1cnn2ccccc12)N1CCCC(OCc2ccccn2)C1 (centres undefined) | -9.11 |
| Cn1ccnc1CN1CC[C@@H]2[C@@H](CCC(=O)N2CCc2c[nH]cn2)C1 | -26.1 |
| CCCN1C(=O)[C@@H]2[C@@H](CCN2C(=O)COC)N(Cc2cccs2)C1=O | 26.9 |
| Cn1ccc(C(=O)NCc2cccc(N3CCCCC3=O)c2)cc1=O | 14.5 |
| O=C(c1cnccn1)N1CCN2C[C@H](Oc3cccc(F)c3)C[C@H]2C1 | -42.7 |
| CN1CCCC1c1cccc(Cc2ccccc2F)n1 (centres undefined) | -56.2 |
